According to PubChem BioAssay (NCI):
Compounds without any hit were thinned out: in the full panel of roughly 79,000, 15% have a hit. Active and inactive are the calls of the source. Rule as the data show it: active = growth inhibition above about 70%; inactive = the rest.

Experiments:
[1] = NCI Yeast Anticancer Drug Screen. Data for the rad50 strain (AID 155);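 also: 0% = growth of vehicle-only cultures of the same strain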; conditions: S. cerevisiae rad50 strain growth inhibition, active compounds read high
Procedure, shortened: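 Readout: growth inhibition relative to vehicle-treated cultures. Compound exposure was carried out in a genetically defined yeast strain deficient in DNA damage repair.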

[2] = NCI Yeast Anticancer Drug Screen. Data for the mec2-1 strain (AID 157); conditions: S. cerevisiae mec2-1 strain, active compounds read high
Procedure, shortened: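 Vehicle-treated cultures served as reference for growth inhibition of compound-exposed mec2-1 yeast.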

[3] = NCI Yeast Anticancer Drug Screen. Data for the sgs1 mgt1 strain (AID 161);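 also: 0% = growth of cultures given vehicle only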; conditions: S. cerevisiae sgs1 mgt1 strain, active compounds read high
Procedure, shortened: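 Mutant yeast exposed to compound; growth scored against vehicle-only wells.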

[4] = NCI Yeast Anticancer Drug Screen. Data for the cln2 rad14 strain (AID 165);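 also: 0% = growth equal to vehicle treated cultures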; conditions: S. cerevisiae cln2 rad14 strain, active compounds read high
Procedure, shortened: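 Each compound was tested on cln2 rad14 yeast. Inhibition of growth was calculated against vehicle-exposed controls.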

[5] = NCI Yeast Anticancer Drug Screen. Data for the bub3 strain (AID 167); conditions: S. cerevisiae bub3 mutant strain, active compounds read high
Procedure, shortened: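 Readout: yeast growth inhibition, expressed relative to vehicle-only wells. The test organism is a mutant strain from a panel with lesions in DNA repair or checkpoint genes.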

[6] = NCI Yeast Anticancer Drug Screen. Data for the mlh1 rad18 strain (AID 175); conditions: S. cerevisiae mlh1 rad18 strain growth inhibition, active compounds read high
Procedure, shortened: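 Vehicle-treated cultures served as the reference for growth inhibition in a yeast strain carrying DNA damage repair alterations exposed to each compound.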

[7] = at 5.0 µM (retest, dose inferred, filed as 0.5)
[8] = at 50.0 µM (retest, dose inferred, filed as 5.0)

Measured: growth inhibition

O=C(O)C1C(Br)(c2ccccc2)C1(Br)c1ccccc1 (stereo not given)
inactive: [1]; [7] 47% | [2]; [7] -1% | [2]; [8] 30% | [2]; at 50.0 µM 17.7% | [3]; [7] 9% | [3]; at 50.0 µM 69% | [4]; [7] 25% | [5]; [7] -3% | [5]; [8] 10% | [5]; at 50.0 µM 7.05% | [6]; [7] -8% | [6]; [8] 55% | [6]; at 50.0 µM 59.9%
active: [1]; [8] 90% | [1]; at 50.0 µM 90.7% | [3]; [8] 70% | [4]; [8] 93% | [4]; at 50.0 µM 83.8%

CC(C=O)Cc1ccccc1 (stereo not given)
inactive: [1]; [7] 2% | [1]; [8] -6% | [1]; at 50.0 µM -8.9% | [2]; [7] 5% | [2]; [8] -1% | [2]; at 50.0 µM -8.05% | [3]; [7] 3% | [3]; [8] -4% | [3]; at 50.0 µM -3.35% | [4]; [7] -2% | [4]; [8] -8% | [4]; at 50.0 µM 37% | [5]; [7] -1% | [5]; [8] -4% | [5]; at 50.0 µM 10.3% | [6]; [7] -4% | [6]; [8] -8% | [6]; at 50.0 µM -1.45%

O=C(/C=C/c1ccccc1)c1ccc(NCc2nc3ccccc3[nH]2)cc1
active: [1]; [8] 74% | [1]; at 50.0 µM 70.7% | [2]; at 50.0 µM 77% | [3]; [8] 82% | [3]; at 50.0 µM 84% | [4]; [8] 80% | [4]; at 50.0 µM 84.8% | [5]; [8] 85% | [5]; at 50.0 µM 76.7% | [6]; [8] 80%
inactive: [1]; [7] -28% | [2]; [7] -62% | [2]; [8] 61% | [3]; [7] -23% | [4]; [7] -20% | [5]; [7] -8% | [6]; [7] -35% | [6]; at 50.0 µM 68.8%

Nc1ccc2c(c1)Cc1c(Cl)cccc1-2
inactive: [1]; [7] 1% | [2]; [7] 3% | [2]; at 50.0 µM 54.4% | [3]; [7] 3% | [4]; [7] -12% | [5]; [7] -3% | [6]; [7] -1%
active: [1]; [8] 95% | [1]; at 50.0 µM 96% | [2]; [8] 96% | [3]; [8] 90% | [3]; at 50.0 µM 89.4% | [4]; [8] 92% | [4]; at 50.0 µM 80.2% | [5]; [8] 94% | [5]; at 50.0 µM 94.3% | [6]; [8] 95% | [6]; at 50.0 µM 95.2%

O=[N+]([O-])c1ccccc1N=Nc1c(O)[nH]c2ccc(S(=O)(=O)O)cc12
inactive: [2]; [7] 36% | [3]; [7] 68%
active: [1]; [7] 73% | [1]; [8] 96% | [1]; at 50.0 µM 97.7% | [2]; [8] 87% | [2]; at 50.0 µM 97.8% | [3]; [8] 93% | [3]; at 50.0 µM 95.9% | [4]; [7] 85% | [4]; [8] 94% | [4]; at 50.0 µM 95.6% | [5]; [7] 87% | [5]; [8] 97% | [5]; at 50.0 µM 97.8% | [6]; [7] 90% | [6]; [8] 98% | [6]; at 50.0 µM 98.4%

CCCCCCCCCCCCCCC[C@@H](O)C[N+](C)(C)CCO
active: [1]; [8] 98% | [1]; at 50.0 µM 90.5% | [2]; [7] 91% | [2]; [8] 99% | [2]; at 50.0 µM 92.8% | [3]; [8] 98% | [3]; at 50.0 µM 90% | [4]; [8] 98% | [4]; at 50.0 µM 88.5% | [5]; [8] 98% | [5]; at 50.0 µM 87.1% | [6]; [8] 98% | [6]; at 50.0 µM 92.3%
inactive: [1]; [7] 28% | [3]; [7] 50% | [4]; [7] 42% | [5]; [7] 69% | [6]; [7] 57%

CC(=O)OCC1OC(OC2CCCc3c(O)c4c(c(O)c32)C(=O)c2ccccc2C4=O)C(OC(C)=O)C(OC(C)=O)C1OC(C)=O (stereo not given)
inactive: [1]; [7] 32% | [2]; [7] -8% | [3]; [7] 16% | [4]; [7] 2% | [4]; at 50.0 µM 28.9% | [5]; [7] 16% | [6]; [7] 19%
active: [1]; [8] 96% | [1]; at 50.0 µM 97.6% | [2]; [8] 98% | [2]; at 50.0 µM 99.5% | [3]; [8] 98% | [3]; at 50.0 µM 98.8% | [4]; [8] 96% | [5]; [8] 98% | [5]; at 50.0 µM 99.2% | [6]; [8] 97% | [6]; at 50.0 µM 82.1%

Fc1ccc(CSC(=S)Nc2cccc(C(F)(F)F)c2)cc1
inactive: [1]; [7] 10% | [2]; [7] 9% | [3]; [7] 12% | [4]; [7] 3% | [5]; [7] -2% | [6]; [7] 7%
active: [1]; [8] 99% | [1]; at 50.0 µM 99.6% | [2]; [8] 100% | [2]; at 50.0 µM 99.8% | [3]; [8] 100% | [3]; at 50.0 µM 99.7% | [4]; [8] 99% | [4]; at 50.0 µM 99.5% | [5]; [8] 100% | [5]; at 50.0 µM 99.7% | [6]; [8] 99% | [6]; at 50.0 µM 99.5%

Cn1c(=S)c2[nH]c(SCCN3CCCCC3)nc2n(C)c1=O
active: [1]; at 50.0 µM 97.2% | [2]; at 50.0 µM 99.3% | [3]; at 50.0 µM 99.2% | [5]; at 50.0 µM 97.8% | [6]; at 50.0 µM 98.5%
inactive: [1]; [7] 40% | [1]; [8] 54% | [2]; [7] 28% | [2]; [8] 46% | [3]; [7] 20% | [3]; [8] 69% | [4]; [7] 28% | [4]; [8] 28% | [4]; at 50.0 µM 54.5% | [5]; [7] 37% | [5]; [8] 57% | [6]; [7] 22% | [6]; [8] 55%

COc1ccc(N=Nc2ccc(O)cc2)cc1
inactive: [1]; [7] 7% | [1]; [8] 40% | [2]; [7] -5% | [2]; [8] 62% | [3]; [7] 2% | [3]; [8] 16% | [4]; [7] 7% | [4]; [8] 59% | [5]; [7] -22% | [6]; [7] 8% | [6]; [8] 65%
active: [1]; at 50.0 µM 96.5% | [2]; at 50.0 µM 96% | [3]; at 50.0 µM 97.5% | [4]; at 50.0 µM 92% | [5]; [8] 88% | [5]; at 50.0 µM 96.4% | [6]; at 50.0 µM 97%
